Binding signal data for 13 sequences are collected here from paper PMC7862700, “An all-to-all approach to the identification of sequence-specific readers for epigenetic DNA modifications on cytosine”.

Common to all, as to test: DAPPL (digital affinity profiling via proximity ligation, sequencing); 10 mM Tris-HCl pH 7.5, 50 mM NaCl, 1 mM DTT, 4% glycerol, room temperature, 30 min; GST-TFs on glutathione beads, 16-mer random dsDNA library, 0.1% formaldehyde crosslink after washing; high values mean tight binding
What all share (conditions): protein: recombinant; tags: N-terminal GST; dsDNA, one strand shown

The target of one experiment is T1, ETV3L (Homo sapiens, UniProt Q6ZN32 1-361).
T1 sequence: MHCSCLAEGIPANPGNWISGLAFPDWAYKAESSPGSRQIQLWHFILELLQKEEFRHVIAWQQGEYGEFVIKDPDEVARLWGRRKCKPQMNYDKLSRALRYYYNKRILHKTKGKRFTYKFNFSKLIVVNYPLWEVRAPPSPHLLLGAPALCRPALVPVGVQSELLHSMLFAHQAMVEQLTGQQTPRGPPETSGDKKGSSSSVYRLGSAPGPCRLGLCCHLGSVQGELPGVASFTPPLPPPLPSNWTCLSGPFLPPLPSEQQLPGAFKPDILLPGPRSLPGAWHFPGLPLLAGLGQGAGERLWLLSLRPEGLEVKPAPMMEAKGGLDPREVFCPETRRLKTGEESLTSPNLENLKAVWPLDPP
The method in brief:
(§1)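 Human transcription factors carrying a GST fusion were produced in yeast, bound to glutathione beads, tagged with DNA barcodes and pooled together with a tag-only sample. Each pool was held with 200 nmole of a random double-stranded 16-mer DNA library in Tris/NaCl/DTT/glycerol buffer for 30 min at room temperature, then washed, crosslinked in 0.1% formaldehyde, proximity-ligated with BsaI/T4 ligase (1 h, 37 °C), PCR-amplified and sequenced on an Illumina NextSeq500. Binding signal is the read frequency of each hexamer for a given factor divided by its frequency in the tag-only sample.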

The next experiment concerns the target T2, ETS2 (Homo sapiens, UniProt P15036 1-469).
T2 sequence: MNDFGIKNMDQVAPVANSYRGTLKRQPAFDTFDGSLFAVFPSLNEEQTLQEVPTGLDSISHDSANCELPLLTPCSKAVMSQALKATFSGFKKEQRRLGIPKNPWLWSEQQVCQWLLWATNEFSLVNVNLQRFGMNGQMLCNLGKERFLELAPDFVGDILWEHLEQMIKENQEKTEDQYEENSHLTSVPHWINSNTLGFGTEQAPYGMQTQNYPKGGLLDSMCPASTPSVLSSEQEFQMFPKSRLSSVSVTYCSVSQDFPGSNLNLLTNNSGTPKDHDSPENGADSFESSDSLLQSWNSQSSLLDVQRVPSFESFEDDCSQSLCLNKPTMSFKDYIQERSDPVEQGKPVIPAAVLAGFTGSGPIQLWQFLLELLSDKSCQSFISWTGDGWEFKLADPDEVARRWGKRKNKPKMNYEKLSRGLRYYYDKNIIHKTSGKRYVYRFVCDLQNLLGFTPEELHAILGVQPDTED
The method in brief: as §1

A further experiment has as its target T3, SPDEF (Homo sapiens, UniProt O95238 1-335).
T3 sequence: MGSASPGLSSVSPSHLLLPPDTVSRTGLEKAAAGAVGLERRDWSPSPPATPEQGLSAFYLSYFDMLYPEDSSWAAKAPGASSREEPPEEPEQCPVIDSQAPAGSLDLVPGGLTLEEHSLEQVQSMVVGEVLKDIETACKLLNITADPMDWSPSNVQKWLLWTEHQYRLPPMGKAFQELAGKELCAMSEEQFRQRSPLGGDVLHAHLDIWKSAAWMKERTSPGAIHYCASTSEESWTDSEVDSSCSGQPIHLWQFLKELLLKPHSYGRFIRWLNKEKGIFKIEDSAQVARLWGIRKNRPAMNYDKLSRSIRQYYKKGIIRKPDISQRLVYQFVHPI
The method in brief:
as §1

The next experiment has as its target T4, ETV7 (Homo sapiens, UniProt Q9Y603 1-341).
T4 sequence: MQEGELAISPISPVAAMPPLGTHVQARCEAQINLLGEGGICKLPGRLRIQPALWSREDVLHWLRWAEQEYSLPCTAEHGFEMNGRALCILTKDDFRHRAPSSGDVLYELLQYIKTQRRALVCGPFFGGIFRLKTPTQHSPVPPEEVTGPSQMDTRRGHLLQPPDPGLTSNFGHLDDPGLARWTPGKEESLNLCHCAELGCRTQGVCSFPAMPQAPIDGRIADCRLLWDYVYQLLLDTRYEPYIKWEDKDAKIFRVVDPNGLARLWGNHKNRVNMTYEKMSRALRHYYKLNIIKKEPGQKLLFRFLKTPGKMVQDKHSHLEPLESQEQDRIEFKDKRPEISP
The method in brief: as §1

The target in another experiment is T5, ELF5 (Homo sapiens, UniProt Q9UKW6-2 1-255).
T5 sequence: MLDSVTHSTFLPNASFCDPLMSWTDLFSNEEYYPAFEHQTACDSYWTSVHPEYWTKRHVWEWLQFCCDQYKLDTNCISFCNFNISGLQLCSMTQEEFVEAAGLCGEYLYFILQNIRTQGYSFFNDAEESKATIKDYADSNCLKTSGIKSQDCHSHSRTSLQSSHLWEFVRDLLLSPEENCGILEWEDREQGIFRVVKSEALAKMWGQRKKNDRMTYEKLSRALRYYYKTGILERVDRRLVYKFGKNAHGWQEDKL
The method in brief:
as §1

The next experiment concerns the target T6, ETV3 (Homo sapiens, UniProt P41162-2 1-143).
T6 sequence: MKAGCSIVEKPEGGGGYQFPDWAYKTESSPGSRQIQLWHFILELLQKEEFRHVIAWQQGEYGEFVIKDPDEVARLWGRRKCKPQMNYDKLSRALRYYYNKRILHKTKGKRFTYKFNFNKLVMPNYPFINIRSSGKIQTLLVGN
The method in brief:
as §1

A further experiment has as its target ETV6 (Homo sapiens, UniProt P41212 1-452). The method, boiled down:
as §1

The target in a further experiment is T7, ERF (Homo sapiens, UniProt P50548 1-548).
T7 sequence: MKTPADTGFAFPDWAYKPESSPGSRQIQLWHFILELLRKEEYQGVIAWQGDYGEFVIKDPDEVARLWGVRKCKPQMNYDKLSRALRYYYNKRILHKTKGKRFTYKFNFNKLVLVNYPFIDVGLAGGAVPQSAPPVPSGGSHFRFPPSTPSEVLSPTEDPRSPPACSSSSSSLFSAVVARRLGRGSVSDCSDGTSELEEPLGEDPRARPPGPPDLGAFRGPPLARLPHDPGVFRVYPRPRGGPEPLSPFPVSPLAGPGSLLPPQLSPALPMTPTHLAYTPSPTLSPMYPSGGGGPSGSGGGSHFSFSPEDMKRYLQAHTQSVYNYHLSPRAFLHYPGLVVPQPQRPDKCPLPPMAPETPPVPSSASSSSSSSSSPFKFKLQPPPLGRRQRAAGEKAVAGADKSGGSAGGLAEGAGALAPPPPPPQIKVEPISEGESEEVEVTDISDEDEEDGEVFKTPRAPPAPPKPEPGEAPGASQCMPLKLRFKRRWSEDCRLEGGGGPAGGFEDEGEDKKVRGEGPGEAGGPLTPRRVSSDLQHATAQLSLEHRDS
The method, boiled down: as §1

Chain of ETV6 (P41212 whole entry): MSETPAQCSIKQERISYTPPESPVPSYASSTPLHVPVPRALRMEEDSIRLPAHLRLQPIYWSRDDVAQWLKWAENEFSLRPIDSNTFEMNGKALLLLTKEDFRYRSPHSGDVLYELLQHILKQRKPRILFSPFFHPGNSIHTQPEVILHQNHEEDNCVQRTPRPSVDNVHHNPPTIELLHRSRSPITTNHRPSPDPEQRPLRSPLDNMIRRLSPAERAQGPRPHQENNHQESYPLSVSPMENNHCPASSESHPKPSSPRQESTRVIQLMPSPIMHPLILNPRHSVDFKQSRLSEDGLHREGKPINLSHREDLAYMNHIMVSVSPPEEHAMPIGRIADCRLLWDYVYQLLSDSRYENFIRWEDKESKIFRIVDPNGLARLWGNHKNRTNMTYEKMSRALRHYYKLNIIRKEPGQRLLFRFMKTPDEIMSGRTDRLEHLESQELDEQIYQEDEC

AAAAGT: the binding signal in the experiment with ETV3L is 1.08 fold enrichment (6-mer frequency, TF over GST control); with ETS2, 1.07 fold enrichment (6-mer frequency, TF over GST control); with SPDEF, 1.12 fold enrichment (6-mer frequency, TF over GST control); with ETV7, 1.16 fold enrichment (6-mer frequency, TF over GST control); with ELF5, 1.08 fold enrichment (6-mer frequency, TF over GST control); with ETV3, 1.07 fold enrichment (6-mer frequency, TF over GST control). The binding signal in the experiment with ETV6 was 1.06 fold enrichment (6-mer frequency, TF over GST control).
For the sequence GAACCA, the binding signal in the experiment with ETV3L is 1.01 fold enrichment (6-mer frequency, TF over GST control); with ELF5, 1.01 fold enrichment (6-mer frequency, TF over GST control).
In the case of GCAATG, the binding signal with ERF is 1.02 fold enrichment (6-mer frequency, TF over GST control); in the experiment with ETV7, 1.14 fold enrichment (6-mer frequency, TF over GST control); with ETV3, 1.03 fold enrichment (6-mer frequency, TF over GST control); with ETV6, 1.12 fold enrichment (6-mer frequency, TF over GST control).
Consider TCATGA, for which the binding signal with ETV3L is 1.03 fold enrichment (6-mer frequency, TF over GST control); with ETS2, 1.04 fold enrichment (6-mer frequency, TF over GST control); in the experiment with ETV7, 1 fold enrichment (6-mer frequency, TF over GST control); with ELF5, 1.05 fold enrichment (6-mer frequency, TF over GST control); with ETV3, 1.06 fold enrichment (6-mer frequency, TF over GST control).
As for TCAACG, the binding signal with ETV3L was 1.07 fold enrichment (6-mer frequency, TF over GST control); with ETS2 it was 1.13 fold enrichment (6-mer frequency, TF over GST control); with SPDEF, 1.05 fold enrichment (6-mer frequency, TF over GST control); with ETV7, 1 fold enrichment (6-mer frequency, TF over GST control); in the experiment with ETV3, 1.14 fold enrichment (6-mer frequency, TF over GST control).
In the case of AAAGCC, the binding signal is 1.01 fold enrichment (6-mer frequency, TF over GST control) with ERF; 1.05 fold enrichment (6-mer frequency, TF over GST control) with ETV3; 1.01 fold enrichment (6-mer frequency, TF over GST control) with ETV6.
Consider TCATAA, for which the binding signal in the experiment with ETV3L was 1 fold enrichment (6-mer frequency, TF over GST control); with ETS2, 1.01 fold enrichment (6-mer frequency, TF over GST control); in the experiment with SPDEF, 1.01 fold enrichment (6-mer frequency, TF over GST control); with ELF5, 1.02 fold enrichment (6-mer frequency, TF over GST control).
Consider TGGATT, for which the binding signal was 1.05 fold enrichment (6-mer frequency, TF over GST control) with ETV3L; 1.03 fold enrichment (6-mer frequency, TF over GST control) with ETS2; 1.04 fold enrichment (6-mer frequency, TF over GST control) with ETV7; 1.02 fold enrichment (6-mer frequency, TF over GST control) with ETV6.
ATCAGC: the binding signal is 1.09 fold enrichment (6-mer frequency, TF over GST control) with ETS2 and 1.01 fold enrichment (6-mer frequency, TF over GST control) with ETV6.
As to TGCCGA, the binding signal with ETV3L is 1.14 fold enrichment (6-mer frequency, TF over GST control); in the experiment with ETS2, 1.08 fold enrichment (6-mer frequency, TF over GST control); with SPDEF it was 1.05 fold enrichment (6-mer frequency, TF over GST control); with ETV7, 1.15 fold enrichment (6-mer frequency, TF over GST control); with ETV3, 1.22 fold enrichment (6-mer frequency, TF over GST control); with ETV6, 1.28 fold enrichment (6-mer frequency, TF over GST control).
Take CAGATT: the binding signal in the experiment with ETS2 is 1.02 fold enrichment (6-mer frequency, TF over GST control); in the experiment with ETV3, 1.03 fold enrichment (6-mer frequency, TF over GST control); in the experiment with ETV6, 1.02 fold enrichment (6-mer frequency, TF over GST control).
As for TCAGCA, the binding signal with ETS2 was 1.05 fold enrichment (6-mer frequency, TF over GST control); in the experiment with ETV7, 1.11 fold enrichment (6-mer frequency, TF over GST control); in the experiment with ETV6, 1.02 fold enrichment (6-mer frequency, TF over GST control).
Take CATAAA: the binding signal in the experiment with ETV3L was 1.06 fold enrichment (6-mer frequency, TF over GST control).
